Experimental findings from PubChem BioAssay (NCATS) are described below.

Results filed as inconclusive are left out. Calls of active or inactive are those of the source. Calls come from the whole dose curve; as a rule, active = well fitted cell-killing curve with a large enough effect; inconclusive = small, poorly fitted or top-dose-only effect, or effect the other way; inactive = no such curve, though single readings can be large or run the other way.

Assay [1] in a line: Quantitative High-Throughput drug screen in 47 multiple myeloma cell lines against the NCATS MIPE library collection: FR4_PLB cell viability assay (AID 1918924; note: nearly all actives have a fitted effect of over 35% in size). A digest of the protocol: (§1)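 Luminescent ATP measurement with CellTiter-Glo gives viability, scaled between DMSO-only wells (100%) and media-only wells (0%). Cells, 500 per well, faced library compounds for 48 hours at 37C.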

Assay [2] is described as follows: Quantitative High-Throughput drug screen in 47 multiple myeloma cell lines against the NCATS MIPE library collection: Delta47_JCRB cell viability assay (AID 1918925; note: nearly all actives have a fitted effect of over 45% in size). A digest of the protocol: as §1
The nature of assay [3]: Quantitative High-Throughput drug screen in 47 multiple myeloma cell lines against the NCATS MIPE library collection: EJM_DSMZ cell viability assay (AID 1918926; note: nearly all actives have a fitted effect of over 30% in size). A digest of the protocol: as §1
Assay [4] can be described thus: Quantitative High-Throughput drug screen in 47 multiple myeloma cell lines against the NCATS MIPE library collection: ARD_JJKsccE7 cell viability assay (AID 1918929). An outline of the steps:
as §1

Assay [5] in a line: Quantitative High-Throughput drug screen in 47 multiple myeloma cell lines against the NCATS MIPE library collection: AMO1_DSMZ cell viability assay (AID 1918927; note: nearly all actives have a fitted effect of over 30% in size). A digest of the protocol: as §1
Assay [6] can be described thus: Quantitative High-Throughput drug screen in 47 multiple myeloma cell lines against the NCATS MIPE library collection: ARP1_JJKsccF8 cell viability assay (AID 1918928; note: nearly all actives have a fitted effect of over 40% in size). A digest of the protocol: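 ATP readout (CellTiter-Glo), 48 h drug incubation, 37 °C/5% CO2, 500 cells per well; normalisation to DMSO (100%) and media-only (0%) controls.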
Potency is the fitted concentration of half-maximal effect.

As to `OCc1ccccc1O[C@@H]1O[C@H](CO)[C@H](O)[C@H](O)[C@H]1O`, the Potency entry in assay [1] and in assay [4] was “inactive” throughout. The values for the Potency in assay [2] and in assay [3] were 13.2 µM (active) and 10.5 µM (active), respectively.
For the compound `CCNC(=O)Nc1ccc(-c2nc3c(c(N4CCOC[C@H]4C)n2)CCN(C2COC2)C3)cc1`, the Potency is 0.935 µM (active) in assay [1]; 0.743 µM (active) in assay [2]; 7.43 µM (active) in assay [3]; 1.32 µM (active) in assay [5]; 0.743 µM (active) in assay [6]; 1.05 µM (active) in assay [4].
For the compound `OCC(O)C(O)C(O)CO` (stereo not given), the Potency result in assay [1], in assay [2], in assay [3] and in assay [4] was “inactive” in each case.
Regarding `CN[C@@H]1C[C@H]2O[C@@](C)([C@H]1OC)n1c3ccccc3c3c4c(c5c6ccccc6n2c5c31)C(=O)N[C@H]4O`, the Potency is 2.09 µM (active) in assay [1]; 0.0469 µM (active) in assay [2]; 0.526 µM (active) in assay [3]; 0.332 µM (active) in assay [5]; 0.833 µM (active) in assay [6]; 0.148 µM (active) in assay [4].
As for `CC[C@]12C=CCN3CC[C@@]4(c5cc([C@@]6(C(=O)OC)C[C@H]7C[C@@H](C(C)(F)F)CN(Cc8c6[nH]c6ccccc86)C7)c(OC)cc5N(C)[C@H]4[C@@](O)(C(=O)OC)[C@H]1OC(C)=O)[C@@H]32`, the Potency in assay [1] is 0.0017 µM (active); in assay [2] it was 0.0093 µM (active); in assay [3] it was 0.118 µM (active); in assay [5] it was 0.0059 µM (active); in assay [6], 0.0047 µM (active); in assay [4], 0.0042 µM (active).
On to `NC(=O)c1ncn([C@@H]2O[C@H](CO)[C@@H](O)[C@@H]2O)c1O`, for which the Potency in assay [1] is 18.7 µM (active); in assay [6], 13.2 µM (active). The Potency entry in assay [2], in assay [3], in assay [5] and in assay [4] was “inactive” throughout.
Turning to `N#CC(=C(N)Sc1ccc(N)cc1)c1ccccc1C(F)(F)F`, the Potency result in assay [1] and in assay [3] was “inactive” each time. Further, the Potency in assay [2] was 5.9 µM (active); in assay [6], 14.8 µM (active).
As to `CCOc1cc2ncc(C#N)c(Nc3ccc(OCc4ccccn4)c(Cl)c3)c2cc1NC(=O)C=CCN(C)C`, the Potency in assay [1] is 2.35 µM (active); in assay [2], 0.59 µM (active); in assay [3] it was 0.372 µM (active); in assay [5], 0.0935 µM (active); in assay [6], 14.8 µM (active); in assay [4], 0.662 µM (active).
As for `CC(=O)O[C@@]12CO[C@H]1C[C@H](O)[C@@]1(C)C(=O)[C@H](O)C3=C(C)[C@@H](OC(=O)C(O)[C@@H](NC(=O)OC(C)(C)C)c4ccccc4)C[C@@](O)([C@@H](OC(=O)c4ccccc4)[C@@H]21)C3(C)C` (stereo not given in full), the Potency result in assay [1], in assay [2], in assay [3], in assay [5], in assay [6] and in assay [4] was “inactive” throughout.
For the compound `CCOC(=O)N1CCN([N+]([O-])=NOc2ccc([N+](=O)[O-])cc2[N+](=O)[O-])CC1`, the Potency in assay [1] is 5.9 µM (active); in assay [2], 1.48 µM (active); in assay [3], 2.64 µM (active); in assay [5], 10.5 µM (active); in assay [6], 2.96 µM (active); in assay [4], 5.9 µM (active).
For `COc1cc(OC)cc(-c2ccc3ncc4ccc(=O)n(-c5ccc(N6CCNCC6)c(C(F)(F)F)c5)c4c3c2)c1`, the Potency in assay [1] is 4.69 µM (active); in assay [2] it was 1.48 µM (active); in assay [5], 1.18 µM (active); in assay [6] it was 3.32 µM (active); in assay [4], 2.64 µM (active).
As for `C[C@H]1C[C@H]2[C@@H]3CCC4=CC(=O)C=C[C@]4(C)[C@@H]3C(=O)C[C@]2(C)[C@@]1(O)C(=O)CO`, the Potency entry in assay [1], in assay [2], in assay [3], in assay [5] and in assay [4] was “inactive” each time.
Consider `C=C1C[C@@]2(O)O[C@@]3(C[C@H]2C(C)C)[C@H](C)CC[C@H]13`, for which the Potency entry in assay [2], in assay [3], in assay [5], in assay [6] and in assay [4] was “inactive” throughout.
Take `CC1(C)[C@H](O[C@H]2O[C@H](C(=O)O)[C@@H](O)[C@H](O)[C@H]2O[C@@H]2O[C@H](C(=O)O)[C@@H](O)[C@H](O)[C@H]2O)CC[C@@]2(C)[C@H]1CC[C@]1(C)[C@H]2C(=O)C=C2[C@H]3C[C@@](C)(C(=O)O)CC[C@]3(C)CC[C@]21C`: the Potency entry in assay [2], in assay [5] and in assay [6] was “inactive” throughout.
As for `C=CCNc1c(O)cc2c(O)c1C[C@@H](C)C[C@H](OC)[C@@H](O)[C@@H](C)C=C(C)[C@H](OC(N)=O)[C@@H](OC)C=CC=C(C)C(=O)N2`, the Potency is 0.469 µM (active) in assay [2]; 1.05 µM (active) in assay [3]; 0.148 µM (active) in assay [5]; 0.148 µM (active) in assay [6]; 0.0743 µM (active) in assay [4].
Regarding `CC(=O)N[C@@H]1[C@H](O[C@@H]2c3ccc(c(Cl)c3)Oc3cc4cc(c3O[C@H]3O[C@H](CO)[C@@H](O)[C@H](O)[C@H]3NC(=O)CCCCCCCC(C)C)Oc3ccc(cc3Cl)C[C@H]3NC(=O)[C@H](N)c5ccc(O)c(c5)Oc5cc(O)cc(c5)[C@H](NC3=O)C(=O)N[C@H]4C(=O)N[C@H]3C(=O)N[C@@H]2C(=O)N[C@@H](C(=O)O)c2cc(O)cc(O[C@H]4O[C@H](CO)[C@@H](O)[C@H](O)[C@H]4O)c2-c2cc3ccc2O)O[C@H](CO)[C@@H](O)[C@@H]1O`, the Potency result in assay [3], in assay [5], in assay [6] and in assay [4] was “inactive” in each case.
Regarding `CC(=O)ON=C1C(c2c(O)[nH]c3cc(Br)ccc23)=Nc2ccccc21`, the Potency in assay [2] was 5.26 µM (active); in assay [5], 1.87 µM (active); in assay [6], 10.5 µM (active); in assay [4], 5.26 µM (active).
Consider `Nc1ncn([C@@H]2O[C@H](CO)[C@@H](O)[C@@H]2O)c(=O)n1`, for which the Potency in assay [2] was 3.32 µM (active); in assay [3] it was 13.2 µM (active); in assay [5], 1.48 µM (active); in assay [6], 5.26 µM (active); in assay [4], 2.35 µM (active).
